# Laboratory results: the supplement of paper PMC4466140
# Biological target: AgAbp1
# Assay: SPOT peptide array binding signal intensity (averaged, normalized) (arbitrary units (background-subtracted, floor 0; scale differs between SH3 domains)); higher = stronger binding of the SH3 domain to the peptide
# Description: (§1)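 GST-tagged SH3 domains from S. cerevisiae (Sc), A. gossypii (Ag), C. albicans (Ca) and S. pombe (Sp) were incubated at 10 ug/ml overnight at 4 C on cellulose SPOT membranes carrying 292 synthetic 15-mer peptides mined from the S. cerevisiae proteome (cysteines replaced by serines). Binding was detected with anti-GST antibody, HRP secondary and chemiluminescence, quantified with Genespotter, and reported as normalized spot intensities averaged over biological replicates.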
row,Binder,SPOT peptide array binding signal intensity
1,RRLRDKYKLPIVDAD,38

# Biological target: AgBbc1
# Assay: as above
# Description: as §1
row,Binder,SPOT peptide array binding signal intensity
1,RRLRDKYKLPIVDAD,20.8

# Biological target: AgBem1-D1
# Assay: as above
# Description: as §1
row,Binder,SPOT peptide array binding signal intensity
1,RRLRDKYKLPIVDAD,52

# Biological target: AgBzz1-D1
# Assay: as above
# Description: as §1
row,Binder,SPOT peptide array binding signal intensity
1,RRLRDKYKLPIVDAD,32

# Biological target: AgBzz1-D2
# Assay: as above
# Description: as §1
row,Binder,SPOT peptide array binding signal intensity
1,RRLRDKYKLPIVDAD,61.5

# Biological target: AgCyk3
# Assay: as above
# Description: as §1
row,Binder,SPOT peptide array binding signal intensity
1,RRLRDKYKLPIVDAD,1

# Biological target: AgFus1
# Assay: as above
# Description: as §1
row,Binder,SPOT peptide array binding signal intensity
1,RRLRDKYKLPIVDAD,163

# Biological target: AgHof1
# Assay: as above
# Description: as §1
row,Binder,SPOT peptide array binding signal intensity
1,RRLRDKYKLPIVDAD,17

# Biological target: AgHse1
# Assay: as above
# Description: as §1
row,Binder,SPOT peptide array binding signal intensity
1,RRLRDKYKLPIVDAD,748

# Biological target: AgLsb1
# Assay: as above
# Description: as §1
row,Binder,SPOT peptide array binding signal intensity
1,RRLRDKYKLPIVDAD,6

# Biological target: AgLsb4
# Assay: as above
# Description: as §1
row,Binder,SPOT peptide array binding signal intensity
1,RRLRDKYKLPIVDAD,18

# Biological target: AgMyo5
# Assay: as above
# Description: as §1
row,Binder,SPOT peptide array binding signal intensity
1,RRLRDKYKLPIVDAD,0.75

# Biological target: AgNbp2
# Assay: as above
# Description: as §1
row,Binder,SPOT peptide array binding signal intensity
1,RRLRDKYKLPIVDAD,63

# Biological target: AgRvs167
# Assay: as above
# Description: as §1
row,Binder,SPOT peptide array binding signal intensity
1,RRLRDKYKLPIVDAD,3.33

# Biological target: AgSho1
# Assay: as above
# Description: as §1
row,Binder,SPOT peptide array binding signal intensity
1,RRLRDKYKLPIVDAD,83

# Biological target: AgSla1-D1-D2
# Assay: as above
# Description: as §1
row,Binder,SPOT peptide array binding signal intensity
1,RRLRDKYKLPIVDAD,299

# Biological target: AgSla1-D3
# Assay: as above
# Description: as §1
row,Binder,SPOT peptide array binding signal intensity
1,RRLRDKYKLPIVDAD,3

# Biological target: CaAbp1-D1
# Assay: as above
# Description: as §1
row,Binder,SPOT peptide array binding signal intensity
1,RRLRDKYKLPIVDAD,311

# Biological target: CaAbp1-D2
# Assay: as above
# Description: as §1
row,Binder,SPOT peptide array binding signal intensity
1,RRLRDKYKLPIVDAD,326

# Biological target: CaBbc1
# Assay: as above
# Description: as §1
row,Binder,SPOT peptide array binding signal intensity
1,RRLRDKYKLPIVDAD,13

# Biological target: CaBem1-D1
# Assay: as above
# Description: as §1
row,Binder,SPOT peptide array binding signal intensity
1,RRLRDKYKLPIVDAD,5.5

# Biological target: CaBzz1-D1
# Assay: as above
# Description: as §1
row,Binder,SPOT peptide array binding signal intensity
1,RRLRDKYKLPIVDAD,180

# Biological target: CaBzz1-D2
# Assay: as above
# Description: as §1
row,Binder,SPOT peptide array binding signal intensity
1,RRLRDKYKLPIVDAD,34.5

# Biological target: CaCyk3
# Assay: as above
# Description: as §1
row,Binder,SPOT peptide array binding signal intensity
1,RRLRDKYKLPIVDAD,3

# Biological target: CaFus1
# Assay: as above
# Description: as §1
row,Binder,SPOT peptide array binding signal intensity
1,RRLRDKYKLPIVDAD,318

# Biological target: CaHof1
# Assay: as above
# Description: as §1
row,Binder,SPOT peptide array binding signal intensity
1,RRLRDKYKLPIVDAD,0.5

# Biological target: CaHse1
# Assay: as above
# Description: as §1
row,Binder,SPOT peptide array binding signal intensity
1,RRLRDKYKLPIVDAD,12.2

# Biological target: CaLsb1
# Assay: as above
# Description: as §1
row,Binder,SPOT peptide array binding signal intensity
1,RRLRDKYKLPIVDAD,1

# Biological target: CaLsb4
# Assay: as above
# Description: as §1
row,Binder,SPOT peptide array binding signal intensity
1,RRLRDKYKLPIVDAD,13

# Biological target: CaMyo5
# Assay: as above
# Description: as §1
row,Binder,SPOT peptide array binding signal intensity
1,RRLRDKYKLPIVDAD,1.5

# Biological target: CaNbp2
# Assay: as above
# Description: as §1
row,Binder,SPOT peptide array binding signal intensity
1,RRLRDKYKLPIVDAD,102

# Biological target: CaRvs167
# Assay: as above
# Description: as §1
row,Binder,SPOT peptide array binding signal intensity
1,RRLRDKYKLPIVDAD,5.5

# Biological target: CaRvs167-3
# Assay: as above
# Description: as §1
row,Binder,SPOT peptide array binding signal intensity
1,RRLRDKYKLPIVDAD,42.5

# Biological target: CaSho1
# Assay: as above
# Description: as §1
row,Binder,SPOT peptide array binding signal intensity
1,RRLRDKYKLPIVDAD,241

# Biological target: CaSla1-D1-D2
# Assay: as above
# Description: as §1
row,Binder,SPOT peptide array binding signal intensity
1,RRLRDKYKLPIVDAD,5

# Biological target: CaSla1-D3
# Assay: as above
# Description: as §1
row,Binder,SPOT peptide array binding signal intensity
1,RRLRDKYKLPIVDAD,1.75

# Biological target: ScAbp1
# Assay: as above
# Description: as §1
row,Binder,SPOT peptide array binding signal intensity
1,RRLRDKYKLPIVDAD,14.5

# Biological target: ScBbc1
# Assay: as above
# Description: as §1
row,Binder,SPOT peptide array binding signal intensity
1,RRLRDKYKLPIVDAD,8.5

# Biological target: ScBem1-D1
# Assay: as above
# Description: as §1
row,Binder,SPOT peptide array binding signal intensity
1,RRLRDKYKLPIVDAD,26

# Biological target: ScBzz1-D1
# Assay: as above
# Description: as §1
row,Binder,SPOT peptide array binding signal intensity
1,RRLRDKYKLPIVDAD,18

# Biological target: ScBzz1-D2
# Assay: as above
# Description: as §1
row,Binder,SPOT peptide array binding signal intensity
1,RRLRDKYKLPIVDAD,23

# Biological target: ScCyk3
# Assay: as above
# Description: as §1
row,Binder,SPOT peptide array binding signal intensity
1,RRLRDKYKLPIVDAD,22

# Biological target: ScFus1
# Assay: as above
# Description: as §1
row,Binder,SPOT peptide array binding signal intensity
1,RRLRDKYKLPIVDAD,115

# Biological target: ScHof1
# Assay: as above
# Description: as §1
row,Binder,SPOT peptide array binding signal intensity
1,RRLRDKYKLPIVDAD,1

# Biological target: ScHse1
# Assay: as above
# Description: as §1
row,Binder,SPOT peptide array binding signal intensity
1,RRLRDKYKLPIVDAD,1110

# Biological target: ScLsb1
# Assay: as above
# Description: as §1
row,Binder,SPOT peptide array binding signal intensity
1,RRLRDKYKLPIVDAD,9

# Biological target: ScLsb2
# Assay: as above
# Description: as §1
row,Binder,SPOT peptide array binding signal intensity
1,RRLRDKYKLPIVDAD,7.5

# Biological target: ScLsb3
# Assay: as above
# Description: as §1
row,Binder,SPOT peptide array binding signal intensity
1,RRLRDKYKLPIVDAD,90

# Biological target: ScLsb4
# Assay: as above
# Description: as §1
row,Binder,SPOT peptide array binding signal intensity
1,RRLRDKYKLPIVDAD,8

# Biological target: ScMyo3
# Assay: as above
# Description: as §1
row,Binder,SPOT peptide array binding signal intensity
1,RRLRDKYKLPIVDAD,2.5

# Biological target: ScMyo5
# Assay: as above
# Description: as §1
row,Binder,SPOT peptide array binding signal intensity
1,RRLRDKYKLPIVDAD,1.5

# Biological target: ScNbp2
# Assay: as above
# Description: as §1
row,Binder,SPOT peptide array binding signal intensity
1,RRLRDKYKLPIVDAD,90

# Biological target: ScPex13
# Assay: as above
# Description: as §1
row,Binder,SPOT peptide array binding signal intensity
1,RRLRDKYKLPIVDAD,0.5

# Biological target: ScRvs167
# Assay: as above
# Description: as §1
row,Binder,SPOT peptide array binding signal intensity
1,RRLRDKYKLPIVDAD,3.33

# Biological target: ScSho1
# Assay: as above
# Description: as §1
row,Binder,SPOT peptide array binding signal intensity
1,RRLRDKYKLPIVDAD,411

# Biological target: ScSla1-D1-D2
# Assay: as above
# Description: as §1
row,Binder,SPOT peptide array binding signal intensity
1,RRLRDKYKLPIVDAD,36.5

# Biological target: ScSla1-D3
# Assay: as above
# Description: as §1
row,Binder,SPOT peptide array binding signal intensity
1,RRLRDKYKLPIVDAD,13

# Biological target: SpAbp1-D1
# Assay: as above
# Description: as §1
row,Binder,SPOT peptide array binding signal intensity
1,RRLRDKYKLPIVDAD,88.5

# Biological target: SpBbc1
# Assay: as above
# Description: as §1
row,Binder,SPOT peptide array binding signal intensity
1,RRLRDKYKLPIVDAD,0.75

# Biological target: SpBzz1-D1
# Assay: as above
# Description: as §1
row,Binder,SPOT peptide array binding signal intensity
1,RRLRDKYKLPIVDAD,56
